Assay results as given in PubChem BioAssay AID1159580 (chemical genetic matrix, 2015).
Values joined by “and” are separate entries in the source; they are usually repeats but may differ in a detail not shown here. Identical values can stand only once. Hit rate of the full screen: of about 5,500 compounds, about 2,000 (36%) were called active. About 18% were inconclusive and are not listed. No stated cut-off is given here; in the data, active means normalized growth mostly below about 0.91 (no sharp cut-off); inconclusive means no clear call, values can overlap the other calls; inactive means mostly above about 0.92. This is one part of the list.

Experiment: chemical genetic growth profiling, strain panel (AID 1159580);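 further: tested at 20 µM; growth read once vehicle control cultures reached saturation at 30 °C; 1 = growth at the plate median or of vehicle wells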
Details: S. cerevisiae deletion strains, growth OD

Measured: normalized growth

O=C(O)COc1cc(Cl)c(Cl)cc1Cl
inactive: locus YAL013W, strain DEP1, stronger effect = lower value 1 | locus YAL021C, strain ccr4, stronger effect = lower value 0.984 | locus YAL026C, strain drs2, stronger effect = lower value 1 | locus YAL030W, strain snc1, stronger effect = lower value 1.01 | locus YBL061C, strain skt5, stronger effect = lower value 1 | locus YBR009C, strain hhf1, stronger effect = lower value 1 | locus YBR021W, strain FUR4, stronger effect = lower value 1.01 | locus YBR023C, strain chs3, stronger effect = lower value 1 | locus YBR171W, strain sec66, stronger effect = lower value 0.998 | locus YBR229C, strain ROT2, stronger effect = lower value 1.01 | locus YBR231C, strain swc5, stronger effect = lower value 1 | locus YBR279W, strain paf1, stronger effect = lower value 1 | locus YCL011C, strain gbp2, stronger effect = lower value 1 | locus YCL016C, strain dcc1, stronger effect = lower value 0.988 | locus YCL029C, strain bik1, stronger effect = lower value 1.02 | locus YCL061C, strain MRC1, stronger effect = lower value 1 | locus YCL069W, strain vba3, stronger effect = lower value 0.993 | locus YCR088W, strain abp1, stronger effect = lower value 1 | locus YDL005C, strain med2, stronger effect = lower value 0.995 | locus YDL035C, strain GPR1, stronger effect = lower value 1.02 | locus YDL040C, strain nat1, stronger effect = lower value 0.994 | locus YDL074C, strain BRE1, stronger effect = lower value 1.01 | locus YDL101C, strain DUN1, stronger effect = lower value 0.982 | locus YDL134C, strain PPH21, stronger effect = lower value 1.01 | locus YDL185W, strain tfp1, stronger effect = lower value 1.03 | locus YDL192W, strain arf1, stronger effect = lower value 1.02 | locus YDR001C, strain nth1, stronger effect = lower value 1.01 | locus YDR069C, strain doa4, stronger effect = lower value 0.994 | locus YDR101C, strain arx1, stronger effect = lower value 1.02 | locus YDR137W, strain rgp1, stronger effect = lower value 1.05 | locus YDR150W, strain NUM1, stronger effect = lower value 1 | locus YDR159W, strain sac3, stronger effect = lower value 0.999 | locus YDR162C, strain NBP2, stronger effect = lower value 1 | locus YDR195W, strain ref2 0.952 | locus YDR297W, strain sur2, stronger effect = lower value 1 | locus YDR318W, strain mcm21, stronger effect = lower value 1.02 | locus YDR334W, strain swr1, stronger effect = lower value 0.998 | locus YDR335W, strain msn5, stronger effect = lower value 0.994 | locus YDR388W, stronger effect = lower value 1.02 | locus YDR392W, strain spt3, stronger effect = lower value 1.01 | locus YDR502C, strain sam2, stronger effect = lower value 1.01 | locus YEL003W, strain gim4, stronger effect = lower value 1.02 | locus YEL037C, strain rad23, stronger effect = lower value 1.01 | locus YEL061C, strain CIN8 (second series), stronger effect = lower value 0.999 | locus YEL061C, strain CIN8, stronger effect = lower value 1 | locus YER015W, strain faa2, stronger effect = lower value 1 | locus YER016W, strain bim1, stronger effect = lower value 1 | locus YER110C, stronger effect = lower value 1.02 | locus YER111C, strain swi4, stronger effect = lower value 0.993 | locus YER155C, strain BEM2 (second series), stronger effect = lower value 0.989 | locus YER155C, strain BEM2, stronger effect = lower value 1.01 | locus YER167W, strain BCK2, stronger effect = lower value 1.02 | locus YFR010W, strain ubp6, stronger effect = lower value 1 | locus YGL078C, strain dbp3, stronger effect = lower value 1.02 | locus YGL086W, strain mad1, stronger effect = lower value 1.01 | locus YGL167C, strain pmr1, stronger effect = lower value 1 | locus YGL173C, strain kem1, stronger effect = lower value 0.994 | locus YGL227W, strain vid30, stronger effect = lower value 1 | locus YGL240W, strain doc1, stronger effect = lower value 0.999 | locus YGL248W, strain PDE1, stronger effect = lower value 1.02 | locus YGL253W, strain hxk2, stronger effect = lower value 0.995 | locus YGR078C, strain PAC10, stronger effect = lower value 1.02 | locus YGR135W, strain pre9, stronger effect = lower value 1.03 | locus YGR229C, strain SMI1, stronger effect = lower value 1.02 | locus YGR252W, strain gcn5, stronger effect = lower value 1.04 | locus YHR013C, strain ard1, stronger effect = lower value 0.997 | locus YHR027C, strain rpn1, stronger effect = lower value 0.998 | locus YHR030C, strain SLT2, stronger effect = lower value 1.01 | locus YHR079C, strain IRE1 (second series), stronger effect = lower value 1.02 | locus YHR079C, strain IRE1, stronger effect = lower value 1.02 | locus YHR094C, strain hxt1, stronger effect = lower value 1.02 | locus YHR129C, strain ARP1, stronger effect = lower value 1.01 | locus YHR142W, strain chs7, stronger effect = lower value 1 | locus YHR200W, strain rpn10, stronger effect = lower value 1.01 | locus YIL066C, strain RNR3, stronger effect = lower value 1.03 | locus YIL073C, strain SPO22, stronger effect = lower value 1.09 | locus YIL125W, strain kgd1, stronger effect = lower value 1.02 | locus YIR030C, strain dcg1, stronger effect = lower value 1.02 | locus YJL092W, strain hpr5, stronger effect = lower value 0.999 | locus YJL095W, strain BCK1 (second series), stronger effect = lower value 0.994 | locus YJL095W, strain BCK1, stronger effect = lower value 1.02 and 1.03 | locus YJL115W, strain asf1, stronger effect = lower value 0.991 | locus YJL129C, strain trk1, stronger effect = lower value 0.998 | locus YJL134W, strain LCB3, stronger effect = lower value 1.01 | locus YJL154C, strain vps35, stronger effect = lower value 0.998 | locus YJL164C, strain tpk1, stronger effect = lower value 1.01 | locus YJL166W, strain qcr8, stronger effect = lower value 1.01 | locus YJL168C, strain set2, stronger effect = lower value 1.02 | locus YJL187C, strain SWE1 (second series), stronger effect = lower value 1.01 | locus YJL187C, strain SWE1, stronger effect = lower value 1 | locus YJR043C, strain POL32, stronger effect = lower value 1.01 | locus YJR066W, strain TOR1, stronger effect = lower value 0.94
